Only some compounds are listed: those with a hit (about 2.4% of all), similar ones and a draw of the others.
D2 antag – antagonists of human D2 dopamine receptor; inhibition, % at 10 µM; 340,000 tested, 2% active; HEK293 TREx D2 cells, calcium flux, dopamine EC80; in the data active = inhibition above about 30%; inactive = below that, where a call was filed
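Cells plated overnight at 30 C with tetracycline; no-wash calcium dye, 30–90 min RT; 10 s baseline; compound pinned; 180 s read; EC80 dopamine added; another 180 s read.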
D2 ag-1 – activates the human D2 dopamine receptor. P14416. DiscoveRx PathHunter D2 beta-arrestin, luminescence, 90 min; 100% = 57 uM dopamine signal. activation, % (no concentration beside the values). 360,000 tested, 0.084% active. AID 624465; in the data active = activation above about 40%; inconclusive = between about 15% and that limit
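Agonist mode: compounds alone added to overnight-plated D2 PathHunter cells for 90 min at 37 C, with 57 uM final dopamine (EC100) defining full response. Beta-arrestin recruitment detected by chemiluminescent reagent, read after 1 h at ambient temperature.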
D2 PAM-1 – positive allosteric modulators of human D2 dopamine receptor; P14416; 360,000 tested, 0.23% active; potentiation, % (no concentration beside the values); DiscoveRx D2 beta-arrestin cells, luminescence, 90 min; 100% = 57 uM dopamine signal; in the data active = potentiation above about 50%; inconclusive = mostly about 30% to 49%
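D2 cells co-treated with compound plus 50 nM dopamine (EC20) for 90 min at 37 deg C to detect potentiation. Beta-arrestin recruitment was read as enzyme-fragment luminescence after 1 h at ambient temperature. Full response was set by 57 uM dopamine.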
D2 PAM-2 – D2 dopamine receptor (human) potentiation; P14416; HEK293 T-REx D2, calcium flux, EC20 dopamine potentiation; potentiation, % at 10 µM; 340,000 tested, 0.34% active; AID 485347;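 active = potentiation over 3 SD above the plate norm, cut at about 30% in these data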
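Using a no-wash calcium dye in inducible, force-coupled HEK293 Trex cells expressing D2, we tracked fluorescence each second for 180 s after compound, then for 180 s after EC20 dopamine to detect augmented signalling.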
D2 ag-2 – D2 dopamine receptor (human) agonism; P14416; 340,000 tested, 0.53% active; AID 485358; HEK293 T-REx D2 cells, calcium flux agonist mode; activation, % at 2 µM;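 active = activation over 3 SD above normal in the single-dose calcium agonist read, cut at about 30% in these data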
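In this primary screen, compounds producing a positive calcium signal within 180 s of addition to tetracycline-induced, force-coupled HEK293 Trex D2 cells are flagged; cells are dye-loaded with a no-wash calcium kit beforehand.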
D3 arrestin ag – activates human D3 dopamine receptor beta-arrestin recruitment. 2,300 tested, 4% active. Potency, µM (highest dose often 76.9 µM), hits mostly activators. DiscoveRx D3 beta-arrestin cells, luminescence, 90 min. shares compounds with D2 ag-2; also: nearly all actives have a fitted effect of over 70% in size
Target sequence (P35462 whole entry, looked up): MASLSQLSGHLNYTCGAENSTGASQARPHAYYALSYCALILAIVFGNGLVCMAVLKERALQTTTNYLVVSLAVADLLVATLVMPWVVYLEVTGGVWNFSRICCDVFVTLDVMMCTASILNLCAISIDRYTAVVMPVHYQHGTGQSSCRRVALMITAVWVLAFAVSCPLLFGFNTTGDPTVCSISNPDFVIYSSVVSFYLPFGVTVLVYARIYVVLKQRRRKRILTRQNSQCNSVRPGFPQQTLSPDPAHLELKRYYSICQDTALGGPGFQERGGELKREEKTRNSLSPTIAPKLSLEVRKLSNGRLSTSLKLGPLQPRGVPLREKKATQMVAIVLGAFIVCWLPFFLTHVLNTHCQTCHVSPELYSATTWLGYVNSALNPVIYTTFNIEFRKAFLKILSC
D2 ag-3 – counter-screen for D3 agonists: human D2 dopamine receptor agonism; shares compounds with D2 ag-2; DiscoveRx PathHunter D2 beta-arrestin, luminescence, 90 min; response scale: percent relative to full dopamine signal; Potency, µM (highest dose often 76.9 µM), hits mostly activators; 2,300 tested, 5.9% active; AID 720507; also: nearly all actives have a fitted effect of over 70% in size
Hits are given with their value; i = inactive; ? = inconclusive; nt = no result shown; ! = not active in a repeat. Unless noted, calls follow the shape of the dose curve; as a rule, active = well fitted activation curve with a large enough effect; inconclusive = small, poorly fitted or top-dose-only effect; inactive = flat fitted curve, though single readings scatter.

SMILES	D2 antag	D2 ag-1	D2 PAM-1	D2 PAM-2	D2 ag-2	D3 arrestin ag	D2 ag-3
O=C(c1ccsc1)N1CCCC(N2CCN(c3cccc(Cl)c3)CC2)C1 (stereo unspecified)	i	i	i	i	i	nt	nt
CC(COc1ccccc1)N1CCC(CO)(Cc2ccccc2)CC1 (stereo unspecified)	85.2	?	i	i	67.9	i	?
NC(=O)c1cccc2c3c([nH]c12)CCCC3	i	i	i	i	i	nt	nt
Nc1nc(CN2CCN(c3cccc(Cl)c3)CC2)nc(N2CCCc3ccccc32)n1	70	?	i	i	42	i	?
CCC(=O)Nc1ccc2c(c1)nc(CCN1CCN(c3ccccc3)CC1)n2C	i	i	i	i	62	i	i
CN(C)CCNC(=O)c1ccc(COCC(F)(F)F)cc1	i	i	i	nt	i	nt	nt
Cc1cc(C(=O)NCCc2ccc(Cl)cc2)c2c(C)nn(-c3ccccc3)c2n1	nt	nt	nt	i	i	nt	nt
O=C(CCc1nc2ccccc2c(=O)[nH]1)Nc1ccc(Cl)c(Cl)c1	54.3	?	i	i	70.4	?	?
Cc1oc2ccc(OS(C)(=O)=O)cc2c1C(=O)OC(C)C	i	i	i	nt	i	nt	nt
O=C(NCc1ccc2c(c1)OCO2)c1nc(Cn2cc(Br)cn2)no1	nt	i	i	nt	nt	i	i
COc1ccc(Nc2ncnc3c2cnn3-c2ccc(C)cc2C)cc1	nt	nt	nt	i	i	nt	nt
Cc1cccn2c(=O)nc(SCC(=O)N3CCCCC3)nc12	i	i	i	i	i	nt	nt
CCCn1c(-c2ccc(OC)cc2)nc2ccccc21	i	i	i	i	i	i	?
CCN(CC)CCCNC(=O)c1ccc2nc(CCc3ccccc3)oc2c1	nt	nt	nt	i	i	nt	nt
c1cnc(N2CCN(Cc3ccc4c(c3)OCO4)CC2)nc1	88.5	40.5!	62.4!	i	80.4	?	0.0501µM
O=C(NC1CCCC1)c1ccc2c(=O)n(Cc3ccccc3)c(SCc3ccccc3F)nc2c1	nt	nt	nt	i	i	nt	nt
Cc1oc(-c2ccccc2F)nc1CN1CCC(C(=O)NCc2cccs2)CC1	i	i	i	i	52	i	i
O=C(Nc1ccc(S(=O)(=O)Nc2nccs2)cc1)c1cccc(N2C(=O)c3ccccc3C2=O)c1	i	i	i	i	i	nt	nt
COc1cc(NC(=O)CCN2CCN(c3ccccc3OC)CC2)cc(OC)c1	nt	i	i	nt	nt	nt	nt
O=C(NCC(O)COc1ccc([N+](=O)[O-])cc1)Nc1ccccc1 (stereo unspecified)	i	i	i	i	i	nt	nt
COCCOCC(O)CN1CCN(c2ccccc2)CC1 (stereo unspecified)	59.0	i	i	i	84.0	i	i
Cc1cccc(CCNC(=O)c2ccc3c(c2)N(Cc2ccccc2F)C(=O)c2ccccc2S3)c1	nt	nt	nt	i	i	nt	nt
COc1ccc(C)cc1NC(=O)CCN1CCN(C/C=C/c2ccccc2)CC1	68.0	i	i	i	69.9	i	?
CC1=Nc2ccccc2/C1=C/c1sc(=N)n(-c2nccs2)c1O	i	i	i	i	i	i	i
CN=c1scc(C)n1/N=C/c1ccc(O)c(O)c1O	i	51.5	92.8	i	40.2	39.8µM	i
Cc1ccc(S(=O)(=O)CC(=O)Nc2ncc([N+](=O)[O-])s2)cc1	i	i	i	i	i	nt	nt
CC1CCC(NCCNC(=O)c2ccco2)CC1 (stereo unspecified)	i	i	i	i	68.0	i	i
COc1ccc(C(=O)N2CCCCC2CCN2CCOCC2)cc1 (stereo unspecified)	nt	nt	nt	i	i	nt	nt
CCN(CC(=O)NC1CCS(=O)(=O)C1)S(=O)(=O)c1ccc(Br)cc1 (stereo unspecified)	nt	i	i	nt	nt	nt	nt

Assay outcomes from PubChem BioAssay.
